# DT40 TDP1 no CPT = qHTS for Inhibitors of human tyrosyl-DNA phosphodiesterase 1 (TDP1): qHTS in cells in absence of CPT | DT40 Tdp1-/- hTDP1 cells, no CPT, ATP luminescence, 48 h | Potency, µM (doses to about 46.2 µM), most hits filed as inhibitors | hit rate 15% among 420,000; also: nearly all actives have a fitted effect of over 55% in size
#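 Stably hTDP1-transfected Tdp1-null chicken DT40 cells were treated with library compounds minus camptothecin and grown for at least 48 hr at 37 °C, after which cellular ATP was quantified by luminescence.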
# RORg inh = qHTS for inhibitors of ROR gamma transcriptional activity. AID 2551, 2010. Potency, µM (series often up to 53.6 µM), most hits filed as inhibitors. Drosophila S2 Gal4-RORgamma UAS-luciferase reporter, 20 h. hit rate 5.4% among 310,000; also: nearly all actives have a fitted effect of over 60% in size
#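 Stable Schneider cell line, Gal4 DNA-binding domain fused to ROR gamma, UAS-luciferase. Cmpd 1 hr RT → CuSO4 700 uM final → 20 hr RT → luciferase reagent 10 min → luminescence.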
# ALOX12 inh = Primary qHTS assay for inhibitors of human arachidonate 12S-lipoxygenase (ALOX12): Round 2 | purified 12hLO, xylenol orange hydroperoxide absorbance | Potency, µM (doses to about 108 µM), usual class: inhibitors | hit rate 1.1% among 580,000 | AID 1671190, 2021
# Target sequence (P18054 whole entry, looked up): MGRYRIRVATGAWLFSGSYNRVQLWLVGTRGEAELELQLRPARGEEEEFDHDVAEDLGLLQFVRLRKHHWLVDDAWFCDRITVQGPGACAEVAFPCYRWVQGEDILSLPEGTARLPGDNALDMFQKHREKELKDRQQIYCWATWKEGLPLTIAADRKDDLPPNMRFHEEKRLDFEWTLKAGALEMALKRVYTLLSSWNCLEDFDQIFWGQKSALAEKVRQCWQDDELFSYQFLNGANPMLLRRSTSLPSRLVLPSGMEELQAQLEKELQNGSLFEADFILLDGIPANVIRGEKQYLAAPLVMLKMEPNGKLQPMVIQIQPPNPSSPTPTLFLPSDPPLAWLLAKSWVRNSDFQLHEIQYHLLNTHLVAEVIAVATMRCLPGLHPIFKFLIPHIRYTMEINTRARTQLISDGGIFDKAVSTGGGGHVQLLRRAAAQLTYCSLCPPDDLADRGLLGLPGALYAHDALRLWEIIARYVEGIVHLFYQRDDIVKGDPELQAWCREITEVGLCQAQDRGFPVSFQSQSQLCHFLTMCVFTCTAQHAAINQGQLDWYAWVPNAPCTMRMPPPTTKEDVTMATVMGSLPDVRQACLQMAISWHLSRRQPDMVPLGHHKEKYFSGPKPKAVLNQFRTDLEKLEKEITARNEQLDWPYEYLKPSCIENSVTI
#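 Purified human 12hLO at 150 nM in 25 mM Hepes, 0.01% Triton X-100, pH 7.0, preincubated 15 min at room temperature with compound. Reaction started with 40 uM arachidonic acid, 30 min at room temperature. Hydroperoxide measured by Fe-xylenol orange, 573/405 nm absorbance ratio.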
# Gal4-VP16 FLuc = VP16 counterscreen qHTS for inhibitors of ROR gamma transcriptional activity | AID 2546, 2010 | hit rate 3.5% among 310,000 | Potency, µM (doses to about 53.6 µM), hits mostly inhibitors | Drosophila S2 Gal4-VP16 UAS-luciferase, luminescence, 20 h;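 also: Gal4-VP16 expression switched on by copper sulfate through the metallothionein promoter; nearly all actives have a fitted effect of over 50% in size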
# ELG1 DNA repair = qHTS screen for small molecules that inhibit ELG1-dependent DNA repair in human embryonic kidney (HEK293T) cells expressing luciferase-tagged ELG1; HEK293T ELG1-luciferase reporter, luminescence, 16 h; DNA damage induced by 5-fluorouridine; Potency, µM (highest dose often 46.1 µM), usual class: inhibitors; hit rate 2.3% among 330,000; also: nearly all actives have a fitted effect of over 55% in size
#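 Reporter activity after DNA damage by 5-fluorouridine is monitored. Compound-treated cells incubate 16 hr at 37 °C, then ONE-Glo is added for 30 min before luminescence reading.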
# TDP1 cell CPT = qHTS for Inhibitors of human tyrosyl-DNA phosphodiesterase 1 (TDP1): qHTS in cells in presence of CPT; Potency, µM (top dose mostly 46.2 µM), usual class: inhibitors; AID 686979, 2013; hit rate 12% among 420,000; chicken DT40 Tdp1-/-;hTDP1 cells + 20 nM CPT, ATP luminescence, 48 h; also: nearly all actives have a fitted effect of over 55% in size
#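 Chicken DT40 Tdp1-/- cells complemented with human TDP1, 400 cells/well, exposed to compounds plus 20 nM camptothecin for at least 48 h at 37 C; viability read as ATP content by CellTiter-Glo luminescence.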
# Numbers stand for hits; i = inactive; ? = inconclusive; nt = no result given; [ ] = another dose, or the depositor's remark. An excerpt weighted towards active compounds, which were near 15% of everything screened. Calls follow the shape of the dose curve; as a rule, active = well fitted curve in the direction sought with a large enough effect; inconclusive = small, poorly fitted or top-dose-only effect, or another doubt; inactive = no such curve, though single readings can be large; an effect the other way counts as inactive or inconclusive.
SMILES,DT40 TDP1 no CPT,RORg inh,ALOX12 inh,Gal4-VP16 FLuc,ELG1 DNA repair,TDP1 cell CPT
CC1CN(C(=S)c2cccc([N+](=O)[O-])c2)CC(C)O1 (centres undefined),?,i,nt,i,i,?
Cc1ccc(C)c(Nc2nn3c(=O)c4ccc(C(=O)NCc5ccccc5)cc4nc3s2)c1,7.3µM,nt,i,nt,nt,5.2µM
CC1(C)CC(=O)C=C(NNC(=O)c2ccccc2O)C1,i,12.6µM,i,11.2µM,?,?
O=C(NCc1ccco1)C(c1cccs1)N(C(=O)C1COc2ccccc2O1)c1cccc(O)c1 (centres undefined),13µM,i,?,i,13µM,23µM
O=C(NCc1ccco1)C1CCN(c2nc3ccccc3n2Cc2ccccc2F)CC1,?,i,?,i,?,16µM
Cc1ccc(CCNC(=O)c2cc(C)nc3c(C)cc(C)cc23)cc1,nt,nt,i,nt,nt,nt
CCOc1ccc(NC(=O)CNC(=O)c2nn(-c3ccc(OC)cc3)c(=O)c3ccccc23)cc1,12µM,?,i,i,?,i
Cc1nn(CCC(=O)Nc2cccc(F)c2)c(=O)c(C#N)c1C,nt,nt,i,nt,nt,nt
CN1CCN(C(=O)c2ccc3c(c2)N(Cc2cccc(Cl)c2)C(=O)c2ccccc2S3=O)CC1 (centres undefined),i,nt,i,nt,nt,i
COCc1cc(C[C@@H]2CC[C@H](O)[C@@H](CNC3CCCCC3)O2)no1,nt,nt,i,nt,nt,nt
O=C(COC(=O)c1ccc(N2CCCC2=O)cc1)c1ccc2c(c1)CCC2,nt,nt,i,nt,nt,nt
COc1ccc(-c2[nH]ncc2CN)cc1,nt,nt,i,nt,nt,nt
COc1ccc(Br)cc1CNC(=O)Cn1ncn2nc(-c3cccs3)cc2c1=O,13µM,nt,i,nt,nt,12µM
CCN(CC)CCNC(CC(=O)Nc1ccc(Cl)cc1Cl)C(=O)O (centres undefined),i,i,i,i,i,i
Cn1c(=O)c2c(nc(CN3CCN(c4ccccc4)CC3)n2Cc2ccccc2F)n(C)c1=O,nt,i,nt,?,i,nt
O=C(c1ccc(Br)o1)N1CCN(c2ccccc2F)CC1,?,i,i,i,i,i
O=C(NC(=S)Nc1ccccc1)c1ccc(-c2ccccc2)cc1,18µM,3.5µM,i,4.5µM,?,?
Cn1c(=O)oc2cc(S(=O)(=O)N3CCC(C(=O)N4CCN(c5ccc(Cl)cc5)CC4)CC3)ccc21,2.31µM,nt,i,nt,nt,2.06µM
O=C(COc1ccc2ccc(=O)oc2c1)N1CCN(c2ccc(F)cc2)CC1,23.1µM,i,i,i,i,?
CCc1nncn1C1CCN(S(=O)(=O)c2cccc(OC)c2)CC1,nt,nt,79.4µM,nt,nt,nt
CCCCc1ccc(-n2c(Cc3cccs3)n[nH]c2=S)cc1,?,1.4µM,?,?,?,?
Cc1nc2scc(C)n2c(=O)c1S(=O)(=O)N1CCN(c2ccccc2F)CC1,i,i,i,i,i,?
COc1ccccc1N1C(=O)c2cccc3c(N(C)CCO)ccc(c23)C1=O,?,?,i,i,i,8.2µM
Cc1ccc(-c2noc(CN(C(=O)c3ccc4c(c3)OCO4)C(C)C)n2)cc1,?,?,i,i,i,?
Cc1cccc(-c2ccc(CN)cc2)c1,nt,nt,i,nt,nt,nt
SMILES,DT40 TDP1 no CPT,RORg inh,ALOX12 inh,Gal4-VP16 FLuc,ELG1 DNA repair,TDP1 cell CPT
CC(C)c1nc(CCN(C)C(=O)c2cn(CCC3CCCCN3)nn2)no1 (centres undefined),nt,nt,i,nt,nt,nt
CCc1ccc2c(c1)NC(=O)C2(C)Cc1ccc(C(F)(F)F)o1 (centres undefined),?,nt,?,nt,nt,23µM
C=Cc1ccc(Cn2c(C(=O)O)c(CNC3CCCCC3)c3ccc(C)cc32)cc1,i,nt,i,nt,nt,i
CNC(=S)N(CCc1ccc(OC)c(OC)c1)C1CC(=O)N(c2ccccc2)C1=O (centres undefined),26µM,i,nt,i,?,?
COc1ccc(Cl)cc1NC(=O)CSc1nnc(C)n2c1cc1sccc12,i,nt,i,nt,nt,i
CCN(CC)S(=O)(=O)c1cccc(NCc2ccccc2C#N)c1,nt,nt,i,nt,nt,nt
CCCCCn1c(N2CCN(c3ccccc3)CC2)nc2c1c(=O)[nH]c(=O)n2C,nt,nt,i,nt,nt,nt
O=C(CCNc1ccc(Cl)cc1)c1cccs1,15µM,i,i,i,?,26µM
Cc1cc(C)nc(N2CCC(C(=O)NCc3ccccc3F)CC2)n1,i,i,i,i,i,i
CCOC(=O)C1(CCCc2ccccc2)CCN(C(=O)CCCn2cncn2)CC1,25.9µM,?,i,?,i,?
Cc1cc(C)n(-c2nc(NC(C)C)nc(NC(C)C)n2)n1,1.5µM,0.56µM,i,2.5µM,2.9µM,1µM
CC(C)CC(=O)N1CCCC(c2nc(-c3cccnc3)no2)CCNC(=O)CC1 (centres undefined),nt,nt,i,nt,nt,nt
O=S(=O)(N[C@H]1CO[C@H]2[C@@H]1OC[C@@H]2n1cc(CC2CCCCC2)nn1)c1cccs1,nt,nt,i,nt,nt,nt
CC(C)C(=N)N,nt,nt,i,nt,nt,nt
Cc1cccc(-c2noc(-c3ccc(Cl)cc3[N+](=O)[O-])n2)c1,i,2.51µM,i,10µM,?,i
CC(=O)Nc1ccccc1C(=O)C(=O)Nc1cccc(Br)c1,18µM,i,i,i,?,i
COc1cc(OC)cc(C2=Cc3ccc(OC)cc3C(CC(C)=O)N2c2ccc(C#CC3(N)CCCCC3)cc2)c1 (centres undefined),26µM,nt,i,nt,nt,5.2µM
CCOC(=O)Cn1c(=N)n(Cc2ccc(C(C)(C)C)cc2)c2ccccc21,13µM,nt,?,nt,nt,?
COc1ccc2cnn(CC(=O)NCc3ccccc3Cl)c(=O)c2c1OC,nt,nt,i,nt,nt,nt
Cc1cc(C)c2oc(=O)cc(-c3oc4ccccc4c3N)c2c1,nt,nt,i,nt,nt,nt
CC(C)(C)c1ccc(S(=O)(=O)NCCc2ccncc2)cc1,16µM,i,i,i,i,?
CCOC(=O)CSc1nc2ccc(Nc3nc(N4CCOCC4)nc(N4CCOCC4)n3)cc2s1,20.6µM,?,i,i,?,?
COc1cc(-c2ccc(NC(=O)CN3CCC(C)CC3)c(OC)c2)ccc1NC(=O)CN1CCC(C)CC1,18µM,?,i,i,i,23µM
COC(=O)c1cnc(Nc2nc(C(N)COCc3ccccc3)cs2)nc1C(F)(F)F (centres undefined),15µM,nt,i,nt,nt,?
